Source: PubChem BioAssay
Compounds with a hit are over-represented: about 0.89% of the library has one in this group of screens.
CtBP-E1A blk: CtBP/E1A binding inhibition; AlphaScreen GST-E1A/His-CtBP binding, 1536-well; stronger effect = lower value; activity change, % (concentration not given with the values); 340,000 compounds, 0.49% hits; AID 651724; in the data active = activity change below about -65%; inconclusive = mostly about -30% to -63%; note: % is set by controls: 0 for no effect and ±100 for the full control effect
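GST-E1A and His-tagged CtBP (125 nM each as 5X stock) were preincubated with pin-transferred compound for 2 h at 37 °C in the dark, then glutathione donor and nickel acceptor beads were added for 1 h before AlphaScreen reading.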
L3MBTL1 inh: L3MBTL1 (human) inhibition; AlphaScreen L3MBTL1–H3K9me1 peptide binding; 230,000 compounds, 0.66% hits; Potency, µM (doses to about 57.1 µM), without a hit: at the top dose activity, negative = inhibition, most hits filed as inhibitors; AID 485360; Q9Y468; note: potency is the fitted concentration of half-maximal effect; % is set by controls: 0 for no effect and ±100 for the full control effect; nearly all actives have a fitted effect of over 60% in size
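Read-out is AlphaScreen signal from streptavidin donor and nickel chelate acceptor beads (10 ug/mL final each) bridging L3MBTL1 (50 nM) and biotinylated K9-monomethylated H3(1-15) peptide (75 nM), after 30 min compound exposure at room temperature.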
Eya2 phos inh: blocks the phosphatase activity of human Eya2 | O00167 | recombinant Eya2, OMFP fluorescence dephosphorylation (OMFP is methylfluorescein phosphate) | Potency, µM (series often up to 76.9 µM), for inactives: at the top dose activity, negative = inhibition, usual class: inhibitors | 330,000 compounds, 0.006% hits | AID 488837; note: potency is the fitted concentration of half-maximal effect; % is set by controls: 0 for no effect and ±100 for the full control effect
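Eya2 (0.2 uM) preincubated 10 min at ambient with compound, then OMFP substrate added at 50 uM; 10 min reaction in 50 mM HEPES pH 7.5, 50 mM NaCl, 5 uM MgCl2, 0.05% BSA, 1 mM DTT. Fluorescence read at Ex 485/Em 525 nm.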
CBFb-RUNX1 inh: CBF-beta/RUNX1 interaction disruption | 230,000 tested, under 10 active | AID 1477 | Potency, µM (series often up to 59.8 µM), for inactives: at the highest dose activity, negative = inhibition, usual class: inhibitors | AlphaScreen CBFb-His/RUNX1-biotin binding, biochemical; note: % of control where 0% means no effect
Target sequence (Q01196 whole entry, looked up): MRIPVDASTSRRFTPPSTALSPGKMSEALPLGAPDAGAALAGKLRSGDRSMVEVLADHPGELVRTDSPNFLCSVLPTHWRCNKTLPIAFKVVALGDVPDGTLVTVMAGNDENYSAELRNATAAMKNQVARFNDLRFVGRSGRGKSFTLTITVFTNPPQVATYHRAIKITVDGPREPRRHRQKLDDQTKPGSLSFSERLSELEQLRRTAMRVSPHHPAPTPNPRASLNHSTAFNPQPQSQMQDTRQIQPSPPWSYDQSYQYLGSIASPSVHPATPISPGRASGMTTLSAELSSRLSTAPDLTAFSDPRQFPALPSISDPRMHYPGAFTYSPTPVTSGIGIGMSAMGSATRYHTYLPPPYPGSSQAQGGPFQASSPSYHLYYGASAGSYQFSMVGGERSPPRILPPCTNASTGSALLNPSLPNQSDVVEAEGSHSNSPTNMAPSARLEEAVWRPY
Target sequence (Q13951 whole entry, looked up): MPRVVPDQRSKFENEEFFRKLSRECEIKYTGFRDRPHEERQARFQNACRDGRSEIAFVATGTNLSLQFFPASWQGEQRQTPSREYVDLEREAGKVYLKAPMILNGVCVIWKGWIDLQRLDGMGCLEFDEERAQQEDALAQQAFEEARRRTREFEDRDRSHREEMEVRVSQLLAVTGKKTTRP
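Read-out: AlphaScreen. Format: His-CBF-beta with biotinylated RUNX1 (30 nM each) preincubated 20 min, compound 15 min, Ni-chelate plus streptavidin beads 90 min; room temperature throughout.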
Six1-Eya2 inh: blocks human Six1 binding to Eya2; Q15475+O00167; AlphaScreen GST-Six1/His-Eya2 binding, biochemical; stronger effect = lower value; activity change, % (no concentration beside the values); 360,000 compounds, 0.56% hits; in the data active = activity change below about -65%; inconclusive = mostly about -30% to -63%; note: % is set by controls: 0 for no effect and ±100 for the full control effect
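AlphaScreen with GST-Six1 and His-Eya2 (5X mix: 250 nM and 500 nM), glutathione donor and nickel acceptor beads; buffer 50 mM Tris pH 8.0, 300 mM NaCl, 1 mM TCEP; 1 h at 37 C in the dark.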
MBNL1-CUG inh: MBNL1-poly(CUG) RNA binding inhibition. AID 2675. Potency, µM (titrated, usually from 57.5 µM), without a hit: at the top dose activity change, negative = inhibition, most hits filed as inhibitors. 280,000 compounds, 0.036% hits. Q9NR56. TR-FRET MBNL1-His/biotin-(CUG)12 binding, 665/545 ratio; active = well fitted inhibition curve with a large enough effect in the signal ratio, with a control signal flat, not every such curve was filed as active; inconclusive = small, poorly fitted or top-dose-only effect, or effect the other way, or a change in a side signal; inactive = no such curve, though single readings can be large or run the other way; the % refers to the signal ratio; note: potency is the fitted concentration of half-maximal effect; % is set by controls: 0 for no effect and ±100 for the full control effect
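MBNL1-His + Biotin-(CUG)12, cpd titration 92 nM–58 uM; Tb anti-His Ab 0.055 ng/ul, SA-XL665 5 nM (final); 60 min RT; ratiometric 665/545 nm, Ex 340 nm; normalized to buffer and full-complex controls.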
The depositor's hits bear a star; u = inconclusive; x = not tested or not shown. Unless noted, calls come from the whole dose curve; as a rule, active = well fitted curve in the direction sought with a large enough effect; inconclusive = small, poorly fitted or top-dose-only effect, or another doubt; inactive = no such curve, though single readings can be large; an effect the other way counts as inactive or inconclusive.

SMILES	CtBP-E1A blk	L3MBTL1 inh	Eya2 phos inh	CBFb-RUNX1 inh	Six1-Eya2 inh	MBNL1-CUG inh
CCN(CC)c1ccc(/C=C2\C(=O)N(c3nnc(C)c(=O)[nH]3)N=C2C)cc1	-92*	u	2%	x	-92*	32%
Cc1cc2nsnc2c(S(=O)(=O)N2CCN(C)CC2)c1C	5	x	3%	x	-1	u
O=C(O)c1ccnc2c(O)cccc12	x	13µM*	-21%	x	x	x
O=C1C(=O)c2cccnc2-c2ncccc21	-80*	x	x	x	-83*	x
COc1ccc(C2(CNC(=O)Cc3ccc(OC)c(OC)c3)CCOCC2)cc1	3	3%	1%	-1%	3	-2%
Cc1ccc(NC(=O)c2ncn(CC(=O)NCc3ccc4c(c3)OCO4)n2)cc1C	-17	0%	7%	x	2	x
CCC(C)NC(=O)c1ccccc1NC(=O)CN1C(=O)c2ccccc2S1(=O)=O (stereo not drawn)	-4	-5%	-22%	13%	9	-18%
CCNC(=S)N1CCN(c2ccccn2)CC1	0	7%	0%	-8%	0	-5%
O=C1CC(c2ccco2)CC(O)=C1C=Nc1cc(Cl)ccc1O (stereo not drawn)	-7	35µM*	6%	u	-9	15%
c1ccc(-c2nccc(-c3ccco3)n2)nc1	-67*	-27%	-17%	x	u	3%
Cc1cc(NC(c2cccnc2)c2ccc3cccnc3c2O)no1 (stereo not drawn)	-93*	u	9%	u	-88*	u
Cc1nc2ncccn2c1-c1csc(Nc2ccccc2)n1	7	2%	-9%	-4%	-80*	u
NC(Cc1ccccc1)c1csc(Nc2ccc(C(=O)NCCCO)cn2)n1 (stereo not drawn)	-82*	x	x	x	-66*	x
O=C(NCCCNCCCNC(=O)c1ccc(/C=N/O)nc1)c1ccc(/C=N/O)nc1	x	x	0%	-12%	-87*	3%
CNc1cccnc1C=NNC(N)=S	0	x	x	x	-88*	x
O=C(NCc1cccnc1)C1CCN(S(=O)(=O)c2cc(Cl)ccc2Cl)CC1	-6	x	8%	x	-17	u
COc1ccc(CNc2nc(=S)[nH]c3cc(OC)c(OC)cc23)cc1	x	x	2%	x	-82*	u
COc1ccc(-c2nc(-c3ccc(O)cc3O)cs2)cc1OC	-24	-13%	-3%	-17%	-26	u
COc1ccc(C)cc1NC(=O)CSc1ccc(-c2sc(C)nc2C)nn1	-15	x	3%	x	-18	0%
COC(=O)C1=C(C(=O)OC)SC(=C2C(=S)C(C)(C)N(C(=O)C3CC3)c3ccccc32)S1	-80*	x	1%	x	-77*	11%
Cc1ncc(CO)c(/C=N/NC(=O)c2cc(Br)ccc2O)c1O	x	x	1%	u	u	-4%
CCCCCc1cc(=O)oc2c(C(CCN3CCN(c4ccccc4)CC3)c3ccc(N(C)C)cc3)c(OC)cc(OC)c12 (stereo not drawn)	-28	x	-10%	u	-66*	-4%
Cc1c(Br)c(=O)oc2c(Br)c(O)c(O)cc12	-3	3.5µM*	-2%	-2%	-26	u
COc1cc(COc2ccc3c(C)c(CCC(=O)O)c(=O)oc3c2)cc(OC)c1OC	-6	x	11%	x	-9	1%
COc1ccc2nc(N3CCCC(C(=O)NCCCN4C(C)CCCC4C)C3)sc2c1 (stereo not drawn)	-7	x	0%	x	1	1%
SMILES	CtBP-E1A blk	L3MBTL1 inh	Eya2 phos inh	CBFb-RUNX1 inh	Six1-Eya2 inh	MBNL1-CUG inh
Oc1c(N=Nc2ccccn2)ccc2ccccc12	-95*	11µM*	-7%	x	-97*	u
CCc1ccccc1NC(=O)CSc1nc2n[nH]c(C)c2c(=N)n1-c1cccc(OC)c1	-70*	52%	-4%	-2%	u	-13%
Cc1ccccc1-c1cccc([C@@H]2C[C@H]3CN(Cc4cccnc4)C(=O)[C@]34CCCN24)c1	-13	-14%	15%	-4%	-15	-8%
O=C(Cc1ccc(Cl)cc1)Oc1cccc2cccnc12	-83*	u	-4%	-23%	-91*	5%
O=c1c2ccccc2nc2c3ccccc3c(NCc3ccccn3)nn12	-69*	3%	-23%	2%	u	1%
CC(NC(=O)c1ccccc1)C(c1cccs1)N1CCOCC1 (stereo not drawn)	1	8%	8%	3%	-2	-4%
COc1cccc(/C=N/NC(=O)Cn2nc(C)c([N+](=O)[O-])c2C)c1O	-94*	-5%	-10%	-15%	-95*	-14%
O=C1c2ccccc2C(c2nnnn2-c2ccc3c(c2)OCCO3)N1CCCN1CCOCC1 (stereo not drawn)	-6	x	x	x	7	x
Cc1nc2ccccc2c(=O)n1NC(=O)/C=C/c1ccc(Br)cc1	-65*	-3%	-1%	0%	-14	x
COc1ccc(OC)c(NC(=O)CSc2nc3n[nH]c(C)c3c(=N)n2-c2cccc(Cl)c2C)c1	-17	x	-10%	x	-9	1%
Cc1ccccc1/C=N/Nc1nc2ccccc2[nH]1	-8	x	-1%	-2%	12	2%
CN(C)c1ccc(/C=N/N2CCN(c3ccccn3)CC2)cc1	x	-18%	-29%	11%	-5	-3%
O=C(NC(=S)NNC(=O)c1ccccc1O)c1ccc(F)cc1	-94*	-30%	8%	x	-91*	-3%
NC(=O)N=Nc1c2[nH]c3ccccc3nc-2c2ccccc12	-69*	-4%	5%	1%	u	u
O=C(Oc1cccc(C(=S)N2CCOCC2)c1)c1ccc([N+](=O)[O-])cc1[N+](=O)[O-]	5	x	-4%	x	-69*	u
Nn1c(SCc2c(F)cccc2F)nnc1-c1ccccn1	u	20µM*	6%	u	u	9%
COc1ccc(CCNC(=O)c2ccc3c(c2)NC(=O)C(CSCc2cc(C)ccc2C)N3)cc1OC (stereo not drawn)	x	x	-3%	x	x	26%
Cc1n[nH]c(=S)n(/N=C/c2cccs2)c1=O	-72*	9%	10%	-11%	u	x
Cc1cc(C)cc(NC(=O)Nn2cnnc2)c1	-2	x	-19%	x	-2	u
CC1=C/C(=C\c2ccc(Br)o2)C(=O)O1	-2	8.9µM*	10%	u	-27	-13%
O=Nc1c(O)ccc2cc(S(=O)(=O)O)ccc12	-3	x	x	x	-3	x
COc1ccc2c(c1)-c1c(sn(-c3ccc(OC)c(OC)c3)c1=S)C(C)(C)N2	-5	u	0%	x	0	7%
COc1ccccc1CNS(=O)(=O)c1c(C)[nH]c(C)c1C(=O)N1CCCC1	0	x	4%	x	0	-2%
Oc1c(CN2CCN(c3ccccc3)CC2)cc(Br)c2cccnc12	-26	x	-10%	-16%	-19	0%
